Measured values published in PubChem BioAssay (EPA / NIEHS).
Records with an inconclusive call do not appear. Active and inactive are the calls of the source. Rule for the calls, unless noted: active = hit-call score of the fitted dose curve at least 0.9, where 1 is the maximum; inconclusive = response in the unintended direction; inactive = score below 0.9.

Columns and labels:
[1] = target: human RAR-related Orphan Receptor gamma (RORg), RORC (gene 6097) (UniProt P51449); test: ATG_RORg_TRANS: Attagene TRANS-FACTORIAL HepG2 Assay for human RAR-related Orphan Receptor gamma (RORg) (AID 2283011);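 for AC50: potency for induction of reporter transcripts above DMSO so activators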
Chain of human RAR-related Orphan Receptor gamma (RORg), RORC (gene 6097) (P51449 whole entry, looked up, the tested form may be a part): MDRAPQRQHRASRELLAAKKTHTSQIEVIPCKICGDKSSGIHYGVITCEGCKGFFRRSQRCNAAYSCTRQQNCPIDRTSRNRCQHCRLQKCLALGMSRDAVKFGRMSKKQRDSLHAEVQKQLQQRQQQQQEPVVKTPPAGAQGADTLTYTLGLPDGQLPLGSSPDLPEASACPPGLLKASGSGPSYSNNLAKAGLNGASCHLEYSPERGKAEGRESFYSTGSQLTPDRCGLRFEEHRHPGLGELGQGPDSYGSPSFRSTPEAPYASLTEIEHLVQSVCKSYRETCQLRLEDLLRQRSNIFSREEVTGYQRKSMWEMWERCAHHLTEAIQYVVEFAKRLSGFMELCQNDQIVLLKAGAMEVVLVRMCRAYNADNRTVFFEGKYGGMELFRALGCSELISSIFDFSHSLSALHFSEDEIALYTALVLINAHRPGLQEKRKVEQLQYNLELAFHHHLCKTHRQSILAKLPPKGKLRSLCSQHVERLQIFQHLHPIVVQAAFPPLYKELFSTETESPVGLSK
Procedure, shortened: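 Chimeric RORg-Gal4 transactivation in transfected HepG2; 24 h exposure; RT-PCR/capillary electrophoresis readout of reporter mRNA, DMSO baseline.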

[2] = target: human Retinoid X Receptor beta (RXRb), RXRB (gene 6257) (UniProt P28702); test: ATG_RXRb_TRANS: Attagene TRANS-FACTORIAL HepG2 Assay for human Retinoid X Receptor beta (RXRb) (AID 2283013)
Chain of human Retinoid X Receptor beta (RXRb), RXRB (gene 6257) (P28702 whole entry, looked up): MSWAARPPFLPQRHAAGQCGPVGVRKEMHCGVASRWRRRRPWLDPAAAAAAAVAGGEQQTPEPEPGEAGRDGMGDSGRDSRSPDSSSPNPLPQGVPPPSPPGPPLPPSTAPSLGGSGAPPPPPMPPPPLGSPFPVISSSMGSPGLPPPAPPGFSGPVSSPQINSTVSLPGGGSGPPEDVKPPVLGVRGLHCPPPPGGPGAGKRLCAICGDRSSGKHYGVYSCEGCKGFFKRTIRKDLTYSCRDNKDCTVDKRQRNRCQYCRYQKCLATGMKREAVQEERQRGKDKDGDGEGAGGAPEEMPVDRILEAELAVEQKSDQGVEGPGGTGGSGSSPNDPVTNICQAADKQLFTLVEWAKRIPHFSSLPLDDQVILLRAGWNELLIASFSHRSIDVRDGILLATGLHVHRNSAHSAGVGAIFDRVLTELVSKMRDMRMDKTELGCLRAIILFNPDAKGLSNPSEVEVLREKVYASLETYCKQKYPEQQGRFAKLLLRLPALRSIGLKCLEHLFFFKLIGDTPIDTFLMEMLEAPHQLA
Procedure, shortened: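 Multiplexed TRANS reporter assay in HepG2; 24 h dosing; reporter mRNA by RT-PCR/CE fluorescence; gain-of-signal relative to DMSO.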

[3] = target: Retinoic acid receptor RXR-alpha (Homo sapiens) (UniProt P19793); test: ATG_RXRa_TRANS: Attagene TRANS-FACTORIAL HepG2 Assay for human Retinoid X Receptor alpha (RXRa) (AID 2283012)
Chain of Retinoic acid receptor RXR-alpha (Homo sapiens) (P19793 whole entry, looked up, the tested form may be a part): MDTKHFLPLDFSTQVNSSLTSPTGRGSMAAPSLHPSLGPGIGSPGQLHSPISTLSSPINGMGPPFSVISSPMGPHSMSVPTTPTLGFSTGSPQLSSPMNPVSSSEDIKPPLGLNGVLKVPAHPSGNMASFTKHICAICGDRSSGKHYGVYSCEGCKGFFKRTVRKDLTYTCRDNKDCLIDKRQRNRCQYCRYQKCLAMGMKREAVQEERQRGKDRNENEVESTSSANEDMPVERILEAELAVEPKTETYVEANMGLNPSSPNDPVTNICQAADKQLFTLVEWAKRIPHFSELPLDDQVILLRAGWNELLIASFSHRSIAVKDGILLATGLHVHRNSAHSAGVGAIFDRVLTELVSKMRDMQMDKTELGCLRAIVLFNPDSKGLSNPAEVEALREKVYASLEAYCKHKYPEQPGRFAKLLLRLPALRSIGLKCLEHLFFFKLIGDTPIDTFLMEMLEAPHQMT
Procedure, shortened: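 Cells (HepG2) carried transiently transfected GAL4-responsive reporter units. Following a 24 h chemical incubation, reporter mRNA induction was read via RT-PCR fragment analysis; DMSO served as negative control and baseline.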

[4] = target: human Vitamin D Receptor (VDR), VDR (gene 7421) (UniProt P11473); test: ATG_VDR_TRANS: Attagene TRANS-FACTORIAL HepG2 Assay for human Vitamin D Receptor (VDR) (AID 2283022)
Chain of human Vitamin D Receptor (VDR), VDR (gene 7421) (P11473 whole entry, looked up): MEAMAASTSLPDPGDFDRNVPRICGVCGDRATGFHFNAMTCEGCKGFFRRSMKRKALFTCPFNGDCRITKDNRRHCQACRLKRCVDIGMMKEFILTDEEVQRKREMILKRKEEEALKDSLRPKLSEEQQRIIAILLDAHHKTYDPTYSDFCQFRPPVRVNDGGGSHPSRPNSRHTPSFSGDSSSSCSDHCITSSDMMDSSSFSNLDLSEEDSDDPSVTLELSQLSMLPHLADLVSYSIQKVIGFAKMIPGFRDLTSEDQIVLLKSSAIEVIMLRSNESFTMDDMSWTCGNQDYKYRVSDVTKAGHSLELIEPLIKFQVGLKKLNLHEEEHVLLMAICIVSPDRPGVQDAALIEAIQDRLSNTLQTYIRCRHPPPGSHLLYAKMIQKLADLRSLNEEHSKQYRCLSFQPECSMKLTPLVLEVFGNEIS
Procedure, shortened: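 Multiplexed TRANS reporter in HepG2; 24 h treatment; reporter mRNA by RT-PCR plus capillary electrophoresis; upregulation scored relative to DMSO.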

[5] = target: human Thyroid Receptor alpha (THRa1), THRA (gene 7067) (UniProt P10827); test: ATG_THRa1_TRANS: Attagene TRANS-FACTORIAL HepG2 Assay for human Thyroid Receptor alpha (THRa1) (AID 2283014)
Chain of human Thyroid Receptor alpha (THRa1), THRA (gene 7067) (P10827 whole entry, looked up, the tested form may be a part): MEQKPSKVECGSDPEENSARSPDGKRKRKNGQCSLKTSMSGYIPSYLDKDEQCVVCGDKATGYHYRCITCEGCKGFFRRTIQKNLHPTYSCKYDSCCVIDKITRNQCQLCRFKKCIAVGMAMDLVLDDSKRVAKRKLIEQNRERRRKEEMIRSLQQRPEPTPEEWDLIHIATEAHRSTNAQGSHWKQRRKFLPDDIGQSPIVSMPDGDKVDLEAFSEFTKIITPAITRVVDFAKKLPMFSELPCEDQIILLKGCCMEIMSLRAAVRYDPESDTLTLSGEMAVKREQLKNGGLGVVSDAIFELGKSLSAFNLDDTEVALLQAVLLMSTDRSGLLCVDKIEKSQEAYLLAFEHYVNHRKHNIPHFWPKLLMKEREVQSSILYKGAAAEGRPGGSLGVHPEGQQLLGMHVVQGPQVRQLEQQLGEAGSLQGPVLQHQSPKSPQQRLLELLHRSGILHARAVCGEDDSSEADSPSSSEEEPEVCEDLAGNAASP
Procedure, shortened: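 Measured here is mRNA from a GAL4-UAS reporter in transfected HepG2 cells carrying a Gal4-fused receptor, 24 h post-dose. DMSO served as negative control and baseline.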

[6] = read-out: E-selectin (Homo sapiens) (UniProt P16581); test: BSK_3C_Eselectin: BioMAP Diversity Plus: 3C Assay for Eselectin Biomarker Activity (AID 2283015; active = hit-call score of the fitted dose curve at least 0.9, where 1 is the maximum; inactive = score below 0.9;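 note: cell surface E-selectin protein quantified by ELISA 24 h after dosing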); settings: primary human endothelial cells (HUVEC); actives raise or lower the signal
Procedure, shortened: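 Endpoint derived by bidirectional fitting against DMSO vehicle; signal is ELISA-detected E-selectin from primary HUVEC at 24 h post-dosing, with parallel SRB staining (0.1% SRB, 560 nm) flagging cytotoxicity.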

[7] = read-out: Interleukin-1 alpha (IL1a), IL1A (gene 3552); test: BSK_BE3C_IL1a: BioMAP Diversity Plus: BE3C Assay for Interleukin-1 alpha (IL1a) Biomarker Activity (AID 2283016; active = hit-call score of the fitted dose curve at least 0.9, where 1 is the maximum; inactive = score below 0.9); settings: primary human bronchial epithelial cells; actives raise or lower the signal
Procedure, shortened: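 Cultures of primary human bronchial epithelial cells receive test chemical. After 24 h, IL-1a is quantified by ELISA, while parallel wells are fixed in TCA and SRB-stained for total protein. Changes in either direction are fitted relative to DMSO.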

[8] = read-out: Monocyte Chemoattractant Protein-1 (MCP1), CCL2 (gene 6347); test: BSK_3C_MCP1: BioMAP Diversity Plus: 3C Assay for Monocyte Chemoattractant Protein-1 (MCP1) Biomarker Activity (AID 2283017; active = hit-call score of the fitted dose curve at least 0.9, where 1 is the maximum; inactive = score below 0.9); settings: primary human endothelial cells (HUVEC); actives raise or lower the signal
Procedure, shortened: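 Using human vascular primary endothelium, researchers measured MCP-1 by ELISA 24 h after treatment, with DMSO serving as negative control for bidirectional fitting.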

[9] = read-out: Monocyte Chemoattractant Protein-1 (MCP1), CCL2 (gene 6347); test: BSK_4H_MCP1: BioMAP Diversity Plus: 4H Assay for Monocyte Chemoattractant Protein-1 (MCP1) Biomarker Activity (AID 2283018; active = hit-call score of the fitted dose curve at least 0.9, where 1 is the maximum; inactive = score below 0.9); settings: primary human endothelial cells (HUVEC); actives raise or lower the signal
Procedure, shortened: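 Readout: MCP-1 ELISA on compound-treated HUVEC, sampled 24 h post-dosing. Baseline and negative control DMSO; bidirectional fit. Overt toxicity checked alongside by sulforhodamine B protein staining at time of biomarker measurement.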

[10] = read-out: Human Leukocyte Antigen - DR isotype (HLADR), HLA-DRA (gene 3122); test: BSK_3C_HLADR: BioMAP Diversity Plus: 3C Assay for Human Leukocyte Antigen - DR isotype (HLADR) Biomarker Activity (AID 2283019; active = hit-call score of the fitted dose curve at least 0.9, where 1 is the maximum; inactive = score below 0.9); settings: primary human endothelial cells (HUVEC); actives raise or lower the signal
Procedure, shortened: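 Compound added to primary HUVEC cultures, 24 h incubation, then HLA-DR determined by ELISA; endpoint derived by bidirectional fitting relative to DMSO negative control.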

[11] = read-out: Interleukin-8 (IL8), CXCL8 (gene 3576); test: BSK_3C_IL8: BioMAP Diversity Plus: 3C Assay for Interleukin-8 (IL8) Biomarker Activity (AID 2283020; active = hit-call score of the fitted dose curve at least 0.9, where 1 is the maximum; inactive = score below 0.9); settings: primary human endothelial cells (HUVEC); actives raise or lower the signal
Procedure, shortened: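 Human vascular endothelial cells (umbilical vein) in the 3C system; IL-8 level detected by ELISA at 24 h post-dose, with DMSO as baseline.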

[12] = read-out: Matrix Metallopeptidase 1 (MMP1), MMP1 (gene 4312); test: BSK_BE3C_MMP1: BioMAP Diversity Plus: BE3C Assay for Matrix Metallopeptidase 1 (MMP1) Biomarker Activity (AID 2283024; active = hit-call score of the fitted dose curve at least 0.9, where 1 is the maximum; inactive = score below 0.9); settings: primary human bronchial epithelial cells; actives raise or lower the signal
Procedure, shortened: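 Dose cells, wait 24 h, run MMP1 ELISA; cells are human bronchial epithelial primaries. Both increases and decreases relative to DMSO counted.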

[13] = read-out: Pselectin, SELP (gene 6403); test: BSK_4H_Pselectin: BioMAP Diversity Plus: 4H Assay for Pselectin Biomarker Activity (AID 2283026; active = hit-call score of the fitted dose curve at least 0.9, where 1 is the maximum; inactive = score below 0.9); settings: primary human endothelial cells (HUVEC); actives raise or lower the signal
Procedure, shortened: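 Human vascular endothelium from umbilical vein; P-selectin measured by ELISA at 24 h post-dose, with cytotoxicity checked by sulforhodamine B total-protein staining in parallel cultures (0.1% SRB after 10% TCA fixation, read at 560 nm).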

[14] = BSK_4H_SRB: Viability Assessment in the BioMAP Diversity Plus: 4H Assay (AID 2283027; active = hit-call score of the fitted dose curve at least 0.9, where 1 is the maximum; inactive = score below 0.9;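 note: cells exposed to compound for 24 h before staining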;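 for AC50: curves fitted both ways versus DMSO so AC50 may be loss or gain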); settings: primary human endothelial cells (HUVEC)
Procedure, shortened: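 Human umbilical vein endothelial cells were dosed with chemical and, after 24 h, fixed with 10% TCA, stained with 0.1% sulforhodamine B, and read at 560 nm to give total protein as a cytotoxicity measure. Bidirectional fitting relative to DMSO control.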

[15] = BSK_BE3C_SRB: Viability Assessment in the BioMAP Diversity Plus: BE3C Assay (AID 2283028; active = hit-call score of the fitted dose curve at least 0.9, where 1 is the maximum; inactive = score below 0.9;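 note: measured 24 h after chemical dosing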;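 for AC50: fitted both ways so AC50 may mark signal gain or loss versus DMSO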); settings: primary human bronchial epithelial cells
Procedure, shortened: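 SRB total-protein staining (0.1%, after TCA fixation) of chemically dosed human bronchial epithelial primary cells at 24 h; DMSO serves as the negative control for bidirectional curve fitting.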

[16] = read-out: Thrombomodulin, THBD (gene 7056); test: BSK_3C_Thrombomodulin: BioMAP Diversity Plus: 3C Assay for Thrombomodulin Biomarker Activity (AID 2283029; active = hit-call score of the fitted dose curve at least 0.9, where 1 is the maximum; inactive = score below 0.9); settings: primary human endothelial cells (HUVEC); actives raise or lower the signal
Procedure, shortened: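 Thrombomodulin ELISA, human primary HUVEC, 24 h post-dose; data fitted in both directions relative to DMSO.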

[17] = read-out: Urokinase-type plasminogen activator receptor (uPAR), PLAUR (gene 5329); test: BSK_4H_uPAR: BioMAP Diversity Plus: 4H Assay for Urokinase-type plasminogen activator receptor (uPAR) Biomarker Activity (AID 2283030; active = hit-call score of the fitted dose curve at least 0.9, where 1 is the maximum; inactive = score below 0.9); settings: primary human endothelial cells (HUVEC); actives raise or lower the signal
Procedure, shortened: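 Endpoint derived via bidirectional curve fitting against DMSO baseline; readout was ELISA detection of uPAR on umbilical vein endothelial cells at 24 h post-treatment, with SRB-stained parallel cultures assessing cytotoxicity.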

[18] = BSK_3C_SRB: Viability Assessment in the BioMAP Diversity Plus: 3C Assay (AID 2283023; active = hit-call score of the fitted dose curve at least 0.9, where 1 is the maximum; inactive = score below 0.9;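 note: cells read 24 h after compound dosing; fitted both ways against DMSO so a hit may be signal rise or drop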); settings: primary human endothelial cells (HUVEC)
Procedure, shortened: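 Overt cytotoxicity is gauged in parallel confluent HUVEC cultures by SRB total-protein staining at the time of biomarker measurement, 24 h after dosing. Gain or loss of signal is fitted versus DMSO.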

[19] = BSK_3C_Vis: BioMAP Diversity Plus: 3C Assay for Morphology Visualization (AID 2283025; active = hit-call score of the fitted dose curve at least 0.9, where 1 is the maximum; inactive = score below 0.9;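 note: light microscopy image of cell morphology used as background control; cells imaged 24 h after dosing; fitted both ways so gain or loss versus DMSO counts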); settings: primary human endothelial cells (HUVEC)
Procedure, shortened: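 Endothelial cells from human umbilical vein were treated with test chemicals for 24 h and inspected by light microscopy for changes in cell conformation.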

Measured: AC50

Chain of E-selectin (Homo sapiens) (P16581 whole entry, looked up): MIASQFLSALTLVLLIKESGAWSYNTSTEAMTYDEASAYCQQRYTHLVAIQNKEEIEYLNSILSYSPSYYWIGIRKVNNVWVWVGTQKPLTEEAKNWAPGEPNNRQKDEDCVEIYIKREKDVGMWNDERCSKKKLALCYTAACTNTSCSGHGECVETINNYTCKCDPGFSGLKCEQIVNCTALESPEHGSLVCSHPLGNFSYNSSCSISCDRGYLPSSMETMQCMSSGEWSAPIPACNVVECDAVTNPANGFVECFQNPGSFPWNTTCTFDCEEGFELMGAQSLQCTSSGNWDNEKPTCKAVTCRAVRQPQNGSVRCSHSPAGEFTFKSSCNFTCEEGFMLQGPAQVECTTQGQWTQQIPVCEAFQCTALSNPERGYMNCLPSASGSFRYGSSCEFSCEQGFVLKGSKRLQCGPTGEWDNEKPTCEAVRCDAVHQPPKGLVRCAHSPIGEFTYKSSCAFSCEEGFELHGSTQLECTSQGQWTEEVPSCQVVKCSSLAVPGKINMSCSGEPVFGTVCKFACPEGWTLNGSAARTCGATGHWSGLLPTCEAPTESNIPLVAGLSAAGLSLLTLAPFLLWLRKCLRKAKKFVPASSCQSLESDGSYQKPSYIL

[O-]n1ccccc1=S.[O-]n1ccccc1=S.[Zn+2]
inactive: [1] | [2]

O=P(O)(O)O
inactive: [1] | [2]

CCN(CCC#N)c1ccc(N=Nc2ccc([N+](=O)[O-])cc2)cc1
inactive: [1] | [3] | [4]

C=CC(=C)CCCC(C)(C)OC(C)=O
inactive: [1] | [3] | [5]

CCCCC(CC)COC(=O)c1ccc(O)cc1 (stereo not given)
inactive: [1] | [3] | [5] | [4]
active: [2] 33.4 µM

Cc1c(C2(c3cc(Br)c(O)c(Br)c3C)OS(=O)(=O)c3ccccc32)cc(Br)c(O)c1Br
inactive: [1] | [3] | [5] | [4]

COC(=O)c1cccnc1
inactive: [1] | [3] | [5]

CC1=NN(c2ccc(S(=O)(=O)O)cc2)C(=O)C1
inactive: [1] | [3] | [2] | [5] | [4]

OCC#CCO
inactive: [1] | [3] | [4]

O=CN1CCOCC1
not listed: [4] | [5] | [18] | [19]
inactive: all other assays above

CC1C2CC(CC2C2CCCC(O)C2)C1(C)C (stereo not given)
inactive: [1] | [3] | [2] | [4]

C=CCN(CC=C)CC=C
inactive: [1] | [3] | [4]

CCCC(=O)c1ccccc1
inactive: [1] | [3] | [5] | [4]

O=C1NC2NC(=O)NC2N1 (stereo not given)
inactive: [1] | [3] | [4]

OC[C@H]1O[C@@H]2O[C@H]3[C@H](O)[C@@H](O)[C@@H](O[C@H]4[C@H](O)[C@@H](O)[C@@H](O[C@H]5[C@H](O)[C@@H](O)[C@@H](O[C@H]6[C@H](O)[C@@H](O)[C@@H](O[C@H]7[C@H](O)[C@@H](O)[C@@H](O[C@H]8[C@H](O)[C@@H](O)[C@@H](O[C@H]9[C@H](O)[C@@H](O)[C@@H](O[C@H]1[C@H](O)[C@H]2O)O[C@@H]9CO)O[C@@H]8CO)O[C@@H]7CO)O[C@@H]6CO)O[C@@H]5CO)O[C@@H]4CO)O[C@@H]3CO
inactive: [1] | [2]

CC(=O)C1(C)CC2=C(CCCC2(C)C)CC1C (stereo not given)
active: [2] 36.1 µM | [7] 20 µM | [8] 11 µM | [9] 10.4 µM | [10] 10.4 µM | [11] 5.52 µM | [18] 8.86 µM | [12] 27.5 µM | [19] 8.8 µM | [13] 5.95 µM | [14] 6.99 µM | [15] 27.1 µM | [17] 5.19 µM
inactive: [1] | [3] | [16]

C=Cc1ccncc1
active: [1] 60.2 µM
inactive: [3] | [2] | [5] | [4]

Cc1ccc(OC(=O)c2ccccc2O)cc1
inactive: [1] | [3] | [5]
